The panel holds about 83,000 compounds, 20% with a hit somewhere; the sample as a whole holds those more often.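 Each cell line was grown in a 96-well plate and treated with one concentration of compound for 48 hours. Values below 10 were considered active.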 A number with no mark means an inactive call. The source made the active and inactive calls.
Legend:
Assay in all cases: NCI-60 one-dose screen, 48 h (100 = growth as untreated, 0 = no growth, -100 = all killed)
Details in all cases: 10 µM unless noted
[1] = system: T-47D breast
[2] = system: BT-549 breast
[3] = system: MDA-MB-435 melanoma
[4] = system: SW-620 colon
[5] = system: MCF7 breast
[6] = system: HCT-116 colon
[7] = system: HCC-2998 colon
[8] = system: KM12 colon

| Compound | growth [1] | growth [2] | growth [3] | growth [4] | growth [5] | growth [6] | growth [7] | growth [8] |
| --- | --- | --- | --- | --- | --- | --- | --- | --- |
| CCn1cc(C(=O)O)c(=O)c2cc(F)c(N3CCN(S(=O)(=O)c4ccc(Cl)cc4)CC3)cc21 | 41.1% | 12.6% | 25.1% | 24% | 14.3% | 4.8% (active) | 24.5% | 4.3% (active) |
| O=C(CN1C(=O)NC(c2ccccc2)(c2ccccc2)C1=O)c1ccc(N2CCCC2)cc1 | 81.2% | 66.4% | -4.2% (active) | 70.2% | 49.8% | 66% | 101% | 65.8% |
| CCCCCCCCc1ccc(OCCOCC[N+](C)(C)CC)cc1 (tested in a mixture with another compound) | 23.5% | 45.3% | 15.3% | 46.4% | 20.3% | 54.2% | 34.6% | 18% |
| COc1ccc(OC)c(Cn2cc3c(c2-c2ccccc2)CCc2cnoc2-3)c1 | 32.2% | 65.3% | -17.6% (active) | 37.4% | 44.4% | 43.2% | 85.5% | 33.3% |
| Cc1nnc(-c2cc3c(ccc4ccccc43)oc2=O)c2cn(-c3ccc(Cl)cc3)nc12 | 76.2% | 105% | 107% | 99.3% | 80.1% | 85.6% | 97.3% | 94.4% |
| COc1ccc(C2=NN(C(=O)c3cc(-c4ccc(C)cc4)nc4ccccc34)C(c3cc(-c4ccccc4)nn3-c3ccccc3)C2)cc1 (stereo unspecified) | 72.7% | 90.6% | 102% | 96.7% | 88.4% | 81.4% | 102% | 90.8% |
| COc1ccc(/C=C(/C(=O)N2CCCCC2)c2cc(OC)c(OC)c(OC)c2)cc1 | 45.8% | 53.6% | -51.3% (active) | 23.2% | 18.2% | 17.6% | 46.8% | 16% |
| c1cc(C2CCCCC2)ccc1OCCCCCCN1CCNCC1 | 22.8% | 83% | 42.1% | -37.7% (active) | -31.3% (active) | -61.7% (active) | 12.9% | 6.42% (active) |
| CCCCCCC(C(=O)OCC)(C(=O)OCC)C1CCCCCC1 | 91.9% | 104% | 103% | 99.1% | 96.3% | 99% | 100% | 105% |
| CSC1=Nc2c(c(C)c(-c3ccccc3)n2CCCCl)C2=NC(=O)CN12 | 72.4% | 61.2% | -31.4% (active) | 44.4% | 36.3% | 26.7% | 72.3% | 26.1% |
| COc1cc2ncnc(-n3ncc4cc(NC(=O)Nc5ccc(Cl)c(C)c5)ccc43)c2cc1OC | 72% | 89.7% | 93.8% | 120% | 72.7% | 81.5% | 100% | 25.8% |
| COC(=O)c1c[n+]([O-])ccc1OC | 114% | 111% | 102% | 109% | 101% | 113% | 104% | 111% |
| COc1ccc2c(c1)/C(=C/c1c(-c3cc(OC)c(OC)c(OC)c3)nc3sccn13)C(=O)N2 | 86.6% | 98.9% | 100% | 99.9% | 92.4% | 88.3% | 106% | 84% |
| Oc1ccc([S+](c2ccc(O)cc2)c2ccc(O)cc2)cc1 | 107% | 107% | 107% | 107% | 98.8% | 107% | 106% | 107% |
| CCOC1=C(Cl)C(=O)C(OCC)=C(Cl)C1=O | 93.5% | 114% | 100% | 110% | 99.5% | 113% | 91.2% | 98.3% |
| CCN(CC)CCNc1ncnc2c1cnn2-c1ccc(Cl)cc1 | 65% | 95.1% | -34.8% (active) | 63% | 75% | 77.8% | 82.7% | 67.5% |

| Compound | growth [1] | growth [2] | growth [3] | growth [4] | growth [5] | growth [6] | growth [7] | growth [8] |
| --- | --- | --- | --- | --- | --- | --- | --- | --- |
| CCCCCN1CCN(C(CC(=O)c2ccccc2)C(=O)c2ccccc2)CC1 (stereo unspecified) | 101% | 96.2% | 95.5% | -100% (active) | 89.6% | 77.4% | 106% | 102% |
| O=C(/C=C/c1c[nH]c2ccccc12)c1cc2ccccc2o1 | 82.8% | 79.6% | 92.1% | 95.2% | 65.9% | 62% | 105% | 75.7% |
| COc1ccc(CN2C(=O)/C(=C\C(=O)c3ccc(OCCN4CCCC4)cc3)c3ccccc32)cc1 | 57.8% | 92.5% | 90.2% | 3.07% (active) | 32.4% | 18.5% | 101% | 85.4% |
| Cc1ccc([C@@H]2C[C@H](O)Cc3ccccc3N2)s1 | 99.1% | 110% | 103% | 101% | 107% | 116% | 101% | 109% |
| C[C@H]1C[C@@H](n2cnc3c(N)nccc32)[C@H](O)[C@@H]1O | 102% | 93.7% | 113% | 87.2% | 90.1% | 86.8% | 101% | 80.8% |
| COc1cc(OC)c2c(=O)cc(-c3ccccc3)oc2c1 | 91.2% | 109% | 95.8% | 89.7% | 102% | 88.9% | 97% | 106% |
| COC(=O)c1cc(Nc2ccc(O)c3c2C(=O)c2c([N+](=O)[O-])ccc(O)c2C3=O)cc(C(=O)OC)c1 | 68.9% | 44.7% | -84.4% (active) | 13.1% | 33.3% | 36.1% | 36.3% | 88.7% |
| O=C(N/N=C/c1coc2ccccc2c1=O)c1cc2oc(-c3ccccc3)cc2[nH]1 | 84.7% | 77.2% | 100% | 102% | 97.2% | 96.5% | 98.8% | 101% |
| O=C(O)COc1ccc([N+](=O)[O-])cc1Cl | 86.1% | 107% | 107% | 108% | 102% | 105% | 113% | 103% |
| CCOC(=O)C1C(=O)C(=O)N(C(C)C)C1C(=O)OCC (stereo unspecified) | 105% | 119% | 104% | 103% | 99.8% | 110% | 104% | 98.9% |
| CCCCCCCCCC[N+](C)(C)C | 27.3% | 46.7% | 32.6% | 19% | 31.1% | 21.8% | 22% | -51.2% (active) |
| NC(=O)CC(NC(=O)COc1ccc(Cl)cc1Cl)C(=O)O (stereo unspecified) | 109% | 108% | 107% | 105% | 102% | 101% | 109% | 104% |
| COc1cc(CCNc2cnc3cc(N)cc(N)c3n2)cc(OC)c1 | 140% | 113% | 115% | 111% | 96.9% | 103% | 139% | 106% |
| COC(=O)/C=C1/CCCCC1(C)C(=O)OC (stereo unspecified) | 110% | 89.8% | 103% | 106% | 106% | 95.7% | 119% | 107% |
| COc1ccc2oc(=O)cc(CN3C(=O)S/C(=C\c4ccc(Cl)cc4)C3=O)c2c1 | 86.6% | 91.5% | 105% | 108% | 86.9% | 84.8% | 104% | 96.1% |
| CC[C@@H](C)/C=C(C)/C=C/C(=O)c1c(O)c(-c2ccc(OC(=O)[C@@]34CC[C@@](C)(C(=O)O3)C4(C)C)cc2)cn(O)c1=O | 34.7% | -0.686% (active) | 22.2% | 37.3% | 15.6% | 17.1% | -10.3% (active) | 18.4% |
